Measurements from PubChem BioAssay (NCATS).
Records with an inconclusive call do not appear. Entries that show only a call come without a potency. Calls of active or inactive are those of the source. The call rests on the fitted dose curve; in most records, active means well fitted inhibition curve with a large enough effect; inconclusive means small, poorly fitted or top-dose-only effect; inactive means flat fitted curve, though single readings scatter.

Assays:
Assay in all cases: qHTS profiling for inhibitors of Plasmodium falciparum proliferation (AID 504749); further: nearly all actives have a fitted effect of over 60% in size
Conditions in all cases: P. falciparum in erythrocytes, SYBR Green DNA, 72 h; series mostly up to 28.7 µM
[1] = tested on: CP305
Procedure, shortened: (§1)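 Infected RBCs, 0.3% parasitemia/2.5% Hct final; cpd 72 h, 37 C, 5% CO2; lysis buffer with saponin/triton/SYBR Green I, o/n RT dark; FI 485/535; norm. to artemisinin (0.29 uM) and DMSO.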

[2] = tested on: CP315
Procedure, shortened: as §1

[3] = tested on: CP325
Procedure, shortened: as §1

[4] = tested on: CP329
Procedure, shortened: as §1

[5] = tested on: CP335
Procedure, shortened: as §1

[6] = tested on: DFO2036
Procedure, shortened: as §1

[7] = tested on: DIV14
Procedure, shortened: as §1

[8] = tested on: DIV17
Procedure, shortened: as §1

[9] = tested on: DIV30
Procedure, shortened: as §1

[10] = tested on: Dd2
Procedure, shortened: as §1

[11] = tested on: ECU
Procedure, shortened: as §1

[12] = tested on: FAB9
Procedure, shortened: as §1

[13] = tested on: GB4
Procedure, shortened: as §1

[14] = tested on: HB3
Procedure, shortened: as §1

[15] = tested on: ICS
Procedure, shortened: as §1

[16] = tested on: JCK
Procedure, shortened: as §1

[17] = tested on: N140
Procedure, shortened: as §1

[18] = tested on: P93_24
Procedure, shortened: as §1

[19] = tested on: P94_40
Procedure, shortened: as §1

[20] = tested on: PAD
Procedure, shortened: as §1
Potency means the concentration at half of the fitted maximal effect.

Compound | Potency [1] | Potency [2] | Potency [3] | Potency [4] | Potency [5] | Potency [6] | Potency [7] | Potency [8] | Potency [9] | Potency [10] | Potency [11] | Potency [12] | Potency [13] | Potency [14] | Potency [15] | Potency [16] | Potency [17] | Potency [18] | Potency [19] | Potency [20]
CC[N+]1(C)CCCC(OC(=O)C(O)(c2ccccc2)c2ccccc2)C1 (configuration not stated) | inactive | inactive | inactive | inactive | inactive | inactive | inactive | inactive | inactive | inactive | inactive | inactive | inactive | inactive | inactive | inactive | inactive | inactive | inactive | inactive
Cc1ncc(CNC(=O)N(CCCl)N=O)c(N)n1 | inactive | inactive | inactive | inactive | inactive | inactive | inactive | inactive | inactive | inactive | inactive | inactive | inactive | inactive | inactive | inactive | inactive | inactive | inactive | inactive
CCOC(=O)C1(c2ccccc2)CCN(CCC(C#N)(c2ccccc2)c2ccccc2)CC1 | 4.78 µM (active) | 4.78 µM (active) | 4.26 µM (active) | 3.79 µM (active) | 3.38 µM (active) | 2.82 µM (active) | 4.78 µM (active) | 6.75 µM (active) | 6.75 µM (active) | 8.91 µM (active) | 3.98 µM (active) | – | 3.38 µM (active) | 5.01 µM (active) | 2.24 µM (active) | – | 3.55 µM (active) | 3.55 µM (active) | 3.16 µM (active) | 2.51 µM (active)
O=C1NCN(c2ccccc2)C12CCN(CC1COc3ccccc3O1)CC2 (configuration not stated) | inactive | inactive | inactive | inactive | inactive | inactive | inactive | – | inactive | inactive | inactive | inactive | inactive | inactive | 8.91 µM (active) | inactive | inactive | inactive | inactive | –
O=P1(NCCCl)OCCCN1CCCl (configuration not stated) | inactive | inactive | inactive | inactive | inactive | inactive | inactive | inactive | inactive | inactive | inactive | inactive | inactive | inactive | inactive | – | inactive | inactive | inactive | inactive
Nc1ccncc1 | inactive | inactive | inactive | inactive | inactive | inactive | inactive | inactive | inactive | inactive | inactive | inactive | inactive | inactive | inactive | inactive | inactive | inactive | inactive | inactive
CCCC(C)(COC(N)=O)COC(=O)NC(C)C (configuration not stated) | inactive | inactive | inactive | inactive | inactive | inactive | inactive | inactive | inactive | inactive | inactive | inactive | inactive | inactive | inactive | inactive | inactive | inactive | inactive | inactive
Clc1ccc(COC(Cn2ccnc2)c2ccc(Cl)cc2Cl)cc1 (configuration not stated) | 13.5 µM (active) | 15.1 µM (active) | 9.53 µM (active) | 10.7 µM (active) | 4.26 µM (active) | 2.51 µM (active) | 1.9 µM (active) | 1.51 µM (active) | 1.69 µM (active) | 2.82 µM (active) | 0.794 µM (active) | 11.2 µM (active) | 1.69 µM (active) | 3.98 µM (active) | 0.631 µM (active) | 8.91 µM (active) | 1.58 µM (active) | 1.12 µM (active) | 2 µM (active) | 2.51 µM (active)
O=C(NC(O)C(Cl)(Cl)Cl)NC(O)C(Cl)(Cl)Cl (configuration not stated) | inactive | inactive | inactive | inactive | inactive | inactive | inactive | inactive | inactive | inactive | inactive | inactive | inactive | inactive | inactive | inactive | inactive | inactive | inactive | inactive
O=C(O)c1ccc2[nH]cc(CCCCN3CC=C(c4ccccc4)CC3)c2c1 | inactive | inactive | inactive | inactive | inactive | inactive | – | inactive | inactive | inactive | inactive | inactive | inactive | inactive | inactive | inactive | inactive | inactive | inactive | inactive
CCCC1CCCCN1 (configuration not stated) | inactive | inactive | inactive | inactive | inactive | inactive | inactive | inactive | inactive | inactive | inactive | inactive | inactive | inactive | inactive | inactive | inactive | inactive | inactive | inactive
CC(=O)Nc1cc([As](=O)(O)O)ccc1O | inactive | inactive | inactive | inactive | inactive | inactive | inactive | inactive | inactive | inactive | inactive | inactive | inactive | inactive | inactive | inactive | inactive | inactive | inactive | inactive
CCC(COC(=O)c1cc(OC)c(OC)c(OC)c1)(c1ccccc1)N(C)C (configuration not stated) | inactive | inactive | inactive | inactive | inactive | inactive | inactive | inactive | inactive | inactive | inactive | inactive | – | inactive | inactive | inactive | inactive | inactive | – | inactive
